Experimental data as given in PubChem BioAssay AID1159580 (chemical genetic matrix, 2015).
The whole screen tested about 5,500 compounds, of which about 2,000 (36%) were called active. Roughly 18% stayed inconclusive and do not appear here. Cut-off read from the data, not from the text of the source: active = normalized growth mostly below about 0.91 (no sharp cut-off); inconclusive = no clear call, values can overlap the other calls; inactive = mostly above about 0.92. Some of the results follow.

Assay: chemical genetic growth profiling, strain panel (AID 1159580);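 note: tested at 20 µM; growth read once vehicle control cultures reached saturation at 30 °C; 1 = growth at the plate median or of vehicle wells; lower values mean less growth of the strain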
Details: growth OD

Measured: normalized growth

CN1CCOC(c2ccccc2)c2ccccc2C1 (configuration not stated)
inactive: S. cerevisiae deletion strains, locus YJR075W, strain HOC1, hits give low values 0.992 | S. cerevisiae deletion strains, locus YKL009W, strain mrt4, hits give low values 0.956 | S. cerevisiae deletion strains, locus YKL068W, hits give low values 1.01 | S. cerevisiae deletion strains, locus YKL085W, strain MDH1 (second series), hits give low values 0.996 | S. cerevisiae deletion strains, locus YKL085W, strain MDH1, hits give low values 0.996 | S. cerevisiae deletion strains, locus YKL160W, strain elf1, hits give low values 0.993 | S. cerevisiae deletion strains, locus YKL190W, strain CNB1, hits give low values 1 | S. cerevisiae deletion strains, locus YKR001C, strain vps1, hits give low values 1.03 | S. cerevisiae deletion strains, locus YKR026C, strain gcn3, hits give low values 0.978 | S. cerevisiae deletion strains, locus YKR091W, strain srl3, hits give low values 0.984 | S. cerevisiae deletion strains, locus YLL001W, strain dnm1, hits give low values 0.976 | S. cerevisiae deletion strains, locus YLL026W, hits give low values 0.99 | S. cerevisiae deletion strains, locus YLL041C, strain sdh2, hits give low values 0.983 | S. cerevisiae deletion strains, locus YLR027C, strain aat2, hits give low values 1 | S. cerevisiae deletion strains, locus YLR039C, strain RIC1, hits give low values 1.01 | S. cerevisiae deletion strains, locus YLR058C, strain SHM2, hits give low values 1 | S. cerevisiae deletion strains, locus YLR102C, strain apc9, hits give low values 1.02 | S. cerevisiae deletion strains, locus YLR113W, strain HOG1, hits give low values 0.997 | S. cerevisiae deletion strains, locus YLR221C, strain rsa3, hits give low values 0.983 | S. cerevisiae deletion strains, locus YLR258W, strain gsy2, hits give low values 0.948 | S. cerevisiae deletion strains, locus YLR262C, strain YPT6 (second series), hits give low values 0.955 | S. cerevisiae deletion strains, locus YLR262C, strain YPT6, hits give low values 1.02 | S. cerevisiae deletion strains, locus YLR268W, strain sec22, hits give low values 1.07 | S. cerevisiae deletion strains, locus YLR320W, strain mms22, hits give low values 0.975 | S. cerevisiae deletion strains, locus YLR330W, strain CHS5, hits give low values 1.01 | S. cerevisiae deletion strains, locus YLR342W, strain FKS1 (second series), hits give low values 1.01 | S. cerevisiae deletion strains, locus YLR342W, strain FKS1, hits give low values 0.982 | S. cerevisiae deletion strains, locus YLR357W, strain rsc2, hits give low values 0.954 | S. cerevisiae deletion strains, locus YLR370C, strain arc18, hits give low values 0.982 | S. cerevisiae deletion strains, locus YLR371W, strain rom2, hits give low values 1.04 | S. cerevisiae deletion strains, locus YLR384C, strain iki3, hits give low values 0.979 | S. cerevisiae deletion strains, locus YLR418C, strain cdc73, hits give low values 1.05 | S. cerevisiae deletion strains, locus YML016C, strain PPZ1, hits give low values 0.999 | S. cerevisiae deletion strains, locus YML032C, strain rad52, hits give low values 1.03 | S. cerevisiae deletion strains, locus YML120C, strain ndi1, hits give low values 0.995 | S. cerevisiae deletion strains, locus YML124C, strain tub3, hits give low values 1.02 | S. cerevisiae deletion strains, locus YMR058W, strain fet3, hits give low values 1.01 | S. cerevisiae deletion strains, locus YMR078C, strain ctf18, hits give low values 1.01 | S. cerevisiae deletion strains, locus YMR125W, strain sto1, hits give low values 0.967 | S. cerevisiae deletion strains, locus YMR129W, hits give low values 0.999 | S. cerevisiae deletion strains, locus YMR205C, strain PFK2, hits give low values 0.966 | S. cerevisiae deletion strains, locus YMR223W, strain ubp8, hits give low values 1.01 | S. cerevisiae deletion strains, locus YMR231W, strain pep5, hits give low values 0.973 | S. cerevisiae deletion strains, locus YMR263W, strain SAP30, hits give low values 1.02 | S. cerevisiae deletion strains, locus YMR307W, strain GAS1, hits give low values 1.15 | S. cerevisiae deletion strains, locus YNL067W, strain RPL9B, hits give low values 1.02 | S. cerevisiae deletion strains, locus YNL071W, strain lat1, hits give low values 0.951 | S. cerevisiae deletion strains, locus YNL128W, strain TEP1, hits give low values 1.01 | S. cerevisiae deletion strains, locus YNL153C, strain GIM3, hits give low values 1.02 | S. cerevisiae deletion strains, locus YNL183C, strain NPR1, hits give low values 0.945 | S. cerevisiae deletion strains, locus YNL209W, strain ssb2, hits give low values 0.981 | S. cerevisiae deletion strains, locus YNL233W, strain BNI4, hits give low values 1.01 | S. cerevisiae deletion strains, locus YNL248C, strain rpa49, hits give low values 0.954 | S. cerevisiae deletion strains, locus YNL250W, strain rad50, hits give low values 1.01 | S. cerevisiae deletion strains, locus YNL271C, strain bni1, hits give low values 1.02 | S. cerevisiae deletion strains, locus YNL298W, strain CLA4, hits give low values 1.01 | S. cerevisiae deletion strains, locus YNL307C, strain MCK1, hits give low values 1.02 | S. cerevisiae deletion strains, locus YNL322C, strain KRE1 (second series), hits give low values 0.958 | S. cerevisiae deletion strains, locus YNL322C, strain KRE1, hits give low values 0.941 | S. cerevisiae deletion strains, locus YNR049C, strain mso1, hits give low values 0.968 | S. cerevisiae deletion strains, locus YNR052C, strain pop2, hits give low values 1.03 | S. cerevisiae deletion strains, locus YOL006C, strain TOP1, hits give low values 1.07 | S. cerevisiae deletion strains, locus YOL012C, strain htz1 1.34 | S. cerevisiae deletion strains, locus YOL147C, strain pex11, hits give low values 1.01 | S. cerevisiae deletion strains, locus YOR001W, strain rrp6, hits give low values 0.99 | S. cerevisiae deletion strains, locus YOR061W, strain CKA2, hits give low values 1.01 | S. cerevisiae deletion strains, locus YOR069W, strain VPS5, hits give low values 1 | S. cerevisiae deletion strains, locus YOR070C, strain gyp1, hits give low values 0.981 | S. cerevisiae deletion strains, locus YOR080W, strain dia2, hits give low values 0.989 | S. cerevisiae deletion strains, locus YOR083W, strain WHI5, hits give low values 0.971 | S. cerevisiae deletion strains, locus YOR106W, strain vam3, hits give low values 0.963 | S. cerevisiae deletion strains, locus YOR136W, strain idh2, hits give low values 1.01 | S. cerevisiae deletion strains, locus YOR144C, strain elg1, hits give low values 1.02 | S. cerevisiae deletion strains, locus YOR184W, strain ser1, hits give low values 1.02 | S. cerevisiae deletion strains, locus YOR231W, strain MKK1, hits give low values 0.995 | S. cerevisiae deletion strains, locus YOR265W, strain rbl2, hits give low values 0.985 | S. cerevisiae deletion strains, locus YOR270C, strain vph1, hits give low values 0.917 | S. cerevisiae deletion strains, locus YOR290C, strain snf2, hits give low values 0.966 | S. cerevisiae deletion strains, locus YOR316C, strain cot1, hits give low values 1.02 | S. cerevisiae deletion strains, locus YPL051W, strain arl3, hits give low values 0.995 | S. cerevisiae deletion strains, locus YPL055C, strain LGE1, hits give low values 1 | S. cerevisiae deletion strains, locus YPL078C, strain atp4, hits give low values 0.979 | S. cerevisiae deletion strains, locus YPL106C, strain sse1, hits give low values 0.921 | S. cerevisiae deletion strains, locus YPL240C, strain hsp82, hits give low values 0.969 | S. cerevisiae deletion strains, locus YPL241C, strain CIN2, hits give low values 1.01 | S. cerevisiae deletion strains, locus YPL256C, strain CLN2, hits give low values 0.997 | S. cerevisiae deletion strains, locus YPR119W, strain clb2, hits give low values 1.01 | S. cerevisiae deletion strains, locus YPR141C, strain kar3, hits give low values 1.01 | S. cerevisiae deletion strains, locus YPR163C, strain tif3, hits give low values 1.03 | S. cerevisiae deletion strains, locus YPR167C, strain met16, hits give low values 1.02 | S. cerevisiae deletion strains, strain wtn01, hits give low values 1.02 | S. cerevisiae strains, strain wild type, hits give low values 1.01
